The text below walks through data of ChEMBL document CHEMBL4513216, “Probing the Open Global Health Chemical Diversity Library for Multistage-Active Starting Points for Next-Generation Antimalarials” (ACS Infect Dis, 2020).

Structures are written as SMILES. Hit rate of the full screen: of about 69,000 compounds, about 8,600 (12%) showed an effect of 50% or more. For the sample, strong results were picked, then their nearest neighbours and some compounds at random.

In the assay the test system is Plasmodium berghei. The assay is described as follows: Screen against P. berghei liver stage (PbLuc), transformed with Luciferase, at 10uM. Type of assay: functional, HepG2. Conditions: tested at 10 uM.
In the case of `Cc1nc(COC[C@@H]2CCC[C@@]23CNCCO3)cs1`, the INHIBITION was 48.9%. With `CNC(=O)CN(C(=O)c1cc(C(C)C)no1)c1cccc(F)c1`, the INHIBITION came out at -10.5%. Next, `COCC1c2nnn(C)c2CCN1C(=O)CCc1cccc(OC)c1` (centres undefined): 52.1%; `CC(C(=O)NCc1cn2cc(Br)ccc2n1)S(C)(=O)=O` (centres undefined): 40.6%; `N#Cc1ccccc1OCCN1CCn2c(nnc2C2CC2)C1`: 39.5%. As to `CNC(=O)N1C[C@H]2N(c3ncccn3)CCC[C@@]2(C(=O)NCC2CC2)C1`, the INHIBITION is 17.7%. Turning to `Cc1ccc(C(=O)NS(=O)(=O)c2ccccc2C)c(=O)[nH]1`, the INHIBITION is 24.6%.

In the case of `O=C1NCC2CN(Cc3ccccc3OCc3ccccn3)CCN12` (centres undefined), the INHIBITION is 50.3%. With `CCCn1cc(C(=O)NC2CCN(CC(=O)NC3CC3)CC2)c(C)n1` the figure was 39.4%; with `CCCc1cc(=O)n(CC(=O)NC(C)C)c(-n2nc(C)cc2C)n1`, 29.3%. Next, `CC(=O)NC1CCCN(C(=O)Nc2nnc(C(C)C)s2)C1` (centres undefined): 52%; `O=C(CN1CC(n2cccn2)C1)NCCC1=CCCCC1`: -77.3%; `N[C@H]1CCCN(S(=O)(=O)c2ccc(C(=O)NCC(F)F)cc2)C1`: 66.1%. In the case of `CC(C)n1ccc(C(=O)OCC2CC(=O)N(Cc3ccccc3)C2)n1` (centres undefined), the INHIBITION is reported as 1.74%.

For the compound `CNC(=O)CC1CC2(CCN(S(C)(=O)=O)CC2)c2ccccc21` (centres undefined), the INHIBITION is on record as 6.66%. Next, `O=C(Nc1cccc(C2SCCS2)c1)C1CCCN1c1nccs1` (centres undefined): 50.7%; `CC1CCN(C(=O)c2sccc2-n2cnnn2)CC1`: 20.3%; `CN1C(=O)CC[C@@H]2N(C(=O)CCc3cccnc3)CCCC[C@@]21C`: 44.3%. With `Cn1cc(CN2C[C@@H]3COC[C@]3(CNC(=O)c3ccsc3)C2)cn1` the figure was 34.7%; with `CCc1nc(CN2CCCN(CC(=O)N3CCOCC3)CC2)no1`, 13.8%. With `CCN(CC)C1CCN(C(=O)NCc2cccc(-n3cccn3)c2)C1` (centres undefined) the figure was 27%; with `O=S(=O)(CCOc1ccc(F)cc1)Nc1cnn(CC(F)F)c1`, -6.85%. In the case of `Cc1cc2nc(C(C)C)cc(N3CCC(O)CC3)n2n1`, the INHIBITION was 11.3%. Next, `O=C(O)c1cc(C2CC2)nc2c(Cl)cnn12`: 29.2%. Next, `O=C(c1cccc(F)c1)N1CCCN(Cc2cscn2)CC1`: -75.2%; `CC(=O)N1CCC2(CCN(CC3CCOC3)C2)CC1` (centres undefined): 42.1%; `Cc1nccc(N[C@H]2CN(C(=O)CN3CCCC3=O)C[C@@H]2C(C)C)n1`: 62.9%.

`CCn1c(SCC(N)=O)nnc1-c1csc2c1CCCC2`: the INHIBITION was determined as 25.8%. Next, `CN(CC(=O)Nc1ccncc1)CC1CCCN1c1cccnn1` (centres undefined): 41.4%. With `Cc1cc(Oc2ccccc2)nc(C2CCN(CCO)CC2)n1` the figure was 24.15%; with `CC(C)c1noc(CN2CCCC2c2noc(C(C)C)n2)n1` (centres undefined), 29.2%. On to `COc1ccc(Br)c(C(=O)NC(CC(=O)O)c2cccs2)c1` (centres undefined), for which the INHIBITION came out at 33.8%. With `CC(C)Cc1nc(CN2CCCC2Cn2cncn2)no1` (centres undefined) the figure was 9.85%; with `CCc1noc(C(C)N2CCN(Cc3noc(C4CC4)n3)CC2)n1` (centres undefined), 65.7%; with `Cc1ncc(CN2Cc3ccccc3OC3(CCC(CO)CC3)C2)cn1` (centres undefined), 47.2%. Next, `CS(=O)(=O)N1CCC(c2nnc3ccc(C(=O)NC4CCC4)cn23)C1` (centres undefined): 37.3%; `c1ccc(-c2noc(CNC3CCCN(c4cccnn4)C3)n2)nc1` (centres undefined): 45.4%. Next, `CCOc1ccc(CNC(=O)c2cnc(OC)nc2)cc1`: 52.7%; `CS(=O)(=O)NCc1cncc2c1CCN(C(=O)N1CCCC1)C2`: 37.2%; `COCCC(=O)N1C[C@@H](c2cccc(OC)c2)[C@@]2(CCCCC(=O)N2)C1`: 3.48%. For `Cc1ncc(C(=O)N2CCCC2c2c(C)nn(C)c2C)s1` (centres undefined), the INHIBITION came out at 23.2%. With `CCCN(C(=O)c1ccccn1)c1nc2c(s1)CCc1c-2cnn1C` the figure was 63.1%. With `Cc1cccc(C)c1-n1nnnc1C1(NCc2ccco2)CCCC1` the figure was 45.4%; with `Cc1cc(CN(C)CCN(C)c2ccccc2)no1`, 82.4%; with `Nc1cc2c(nn1)CCN(C(=O)CC1CCCC1)C2`, 2.26%. Next, `Cn1nccc1CCC(=O)N1CCOC(c2cnccn2)C1` (centres undefined): 2.71%; `Cc1cccc(CN2CCS(=O)(=O)[C@@H]3CCN(S(C)(=O)=O)CC[C@@H]32)n1`: 39.3%.

Consider `CN(C)c1ncc2c(O)nc(C3CCCNC3)cc2n1` (centres undefined), for which the INHIBITION was 24.8%. In the case of `COCC1CC2(CCN(C(=O)c3cnc4ccccc4c3)CC2)CO1` (centres undefined), the INHIBITION was 42.1%.

On to `CC(C)N(CCNc1nc(C2CCCC2)nc2c1cnn2C)C(C)C`, for which the INHIBITION worked out at 81.1%. With `CC(C)Cn1cnc(S(=O)(=O)NCCc2nnc3ccccn23)c1` the figure was 12%; with `COc1ncc(CN(CCN(C)C)Cc2ccc(C)s2)cn1`, 63.8%. On to `O=C1NCCN1C1CCN(Cc2coc(-c3ccccc3)n2)CC1`, for which the INHIBITION is on record as 33.3%. With `Cc1cc(=O)n2nc(Oc3ccc(Cl)c(C)c3)sc2n1` the figure was 16.3%. With `Cc1cc(S(=O)(=O)N2CCCc3cc(Br)ccc32)sc1C(=O)O` the figure was 54.3%; with `CN(C)C(=O)c1cn2cc(-c3ccccc3Cl)n(CC3CC3)c(=O)c2n1`, -0.273%. With `Cc1nc(C2CCCN2C(=O)COCc2ccccc2)no1` (centres undefined) the figure was 7.27%; with `CN1CCN(CCOc2ccc(NC(=O)c3ccncc3)cc2)CC1`, 27%. As to `Cc1ccccc1C(=O)NC(C)CN1CCOC1=O` (centres undefined), the INHIBITION is given as 39.3%. With `CCOc1cc(CN(C)CCCC#N)ccc1OC(F)F` the figure was 75.2%. Next, `Cc1cnn(CC2CCCCN2Cc2cnc(C)s2)c1` (centres undefined): -7.05%.

As for `CN1CC2(CCCN(c3nc(N)nc4c3CCCC4)C2)OC1=O` (centres undefined), the INHIBITION was 45.6%. With `Cc1cnn(CC2CN(CC(=O)Nc3ccncc3)CCO2)c1` (centres undefined) the figure was 11.2%; with `CN(C)CCOCc1nnc2n1CCN(Cc1ccco1)CC2`, 16.4%; with `CCNC(=O)NC(=O)CNc1cc(C#N)ccc1OCC`, -9.76%.

Turning to `O=C(c1ccc(Cl)s1)N1CCCn2nc(CN3CC[C@H](F)C3)cc2C1`, the INHIBITION is reported as 45%.

On to `Cc1ccc(OCc2occc2C(=O)N2C[C@@H]3C(CN(C)C)[C@@H]3C2)cc1` (some centres undefined), for which the INHIBITION was 32.2%. Next, `O=C(O)c1ccccc1-c1ccc(CN2CCC(CO)C2)cn1` (centres undefined): 33.2%; `CC(NC(=O)NCCNc1cnccn1)c1cccs1` (centres undefined): -0.847%; `Cn1ncc2c1CCCC2NCc1cccc(C(F)(F)F)c1` (centres undefined): 89.1%. With `Cc1cc(CN2CCc3cncnc3C2)on1` the figure was -40.5%. Next, `Cc1csc2c(N3CCC(NCCCC4CCOC4)CC3)ncnc12` (centres undefined): 55.8%. Take `CCNC(=O)CN(CC)C(=O)c1csc(Cc2ccccc2F)n1`: the INHIBITION is on record as 32%. Next, `Cc1nn(C)c(Cl)c1C1CCCN1C(=O)c1ccc(C(N)=O)cn1` (centres undefined): 84.3%; `COC(=O)c1cccc(S(=O)(=O)NC(=O)COC2CCCC2)c1`: 15.5%; `NC(=O)C1CCCN(c2ccc(CNC(=O)c3cnsn3)cc2)C1` (centres undefined): 60.5%. Next, `CCCn1ncc(CN2C[C@@H]3CCCN3C[C@H]2CCSC)c1C`: 37.6%. With `CCN(C)S(=O)(=O)NCC(C)(O)c1ccsc1` (centres undefined) the figure was 31.7%; with `CN(C)c1ncccc1CNS(=O)(=O)c1cc(F)cc(F)c1`, -10.1%; with `CC(C)NC(=O)NC[C@H]1OC[C@@H](NCc2ccccc2O)[C@@H]1O`, 4.59%. On to `Cc1cc(-c2ccc(=O)n(C3CCN(S(C)(=O)=O)CC3)n2)c(C)o1`, for which the INHIBITION is -8.58%. With `CCOCCC(=O)Nc1cccc(Cl)c1C(N)=O` the figure was -39.2%; with `Cn1cc(CN2CCC(c3ccncc3)CC2)cn1`, 23.35%; with `Cn1ccc(C(=O)N2CCN(Cc3ccccc3F)CC2)cc1=O`, -57%. Turning to `COc1cc(CNCc2c(C)nn(C)c2N(C)C)ccc1OCCO`, the INHIBITION is reported as 21.6%. Next, `Cc1noc(C)c1-c1cccc(C2CCN(S(=O)(=O)N(C)C)CC2)n1`: 32.4%.

For the compound `Cc1ccc(CC(=O)N2CCC(Nc3cccnn3)CC2)s1`, the INHIBITION is -58.0025%.

In the case of `CN1CCC(NC(=O)Nc2cnn(-c3ccccc3Cl)c2)CC1`, the INHIBITION turned out to be -10.1%. Next, `CN(C(=O)c1cccnc1)C1CCCN(CCc2ccccc2)C1` (centres undefined): 42.2%. With `Cn1ccc(C(=O)N2CCN(CC(O)C(C)(C)C)CC2)cc1=O` (centres undefined) the figure was 25.6%. Next, `NCCC(=O)NCC1(O)CCCN(c2ccnc3cccnc23)C1` (centres undefined): 29.4%; `CC(C)N(C)Cc1n[nH]c2c1CCN(C(=O)c1cc[nH]n1)C2`: 8.03%. As for `CC(C)C[C@H](N)C(=O)N1CCSc2ccccc2C1`, the INHIBITION came to 81.6%.

Regarding `CC(C)C(=O)N1CC[C@H]2N(C)CC[C@@]2(C(=O)N2CCCC2)CC1`, the INHIBITION was 3.81%.
